Cruzain inh Det: qHTS Assay for Promiscuous and Specific Inhibitors of Cruzain (with detergent) | purified cruzain, Z-FR-AMC fluorescence, 0.01% Triton | Potency, µM, hits mostly inhibitors | 0.43% of 200,000 active; further: nearly all actives have a fitted effect of over 40% in size
Target sequence (P25779 123-467 limits assumed): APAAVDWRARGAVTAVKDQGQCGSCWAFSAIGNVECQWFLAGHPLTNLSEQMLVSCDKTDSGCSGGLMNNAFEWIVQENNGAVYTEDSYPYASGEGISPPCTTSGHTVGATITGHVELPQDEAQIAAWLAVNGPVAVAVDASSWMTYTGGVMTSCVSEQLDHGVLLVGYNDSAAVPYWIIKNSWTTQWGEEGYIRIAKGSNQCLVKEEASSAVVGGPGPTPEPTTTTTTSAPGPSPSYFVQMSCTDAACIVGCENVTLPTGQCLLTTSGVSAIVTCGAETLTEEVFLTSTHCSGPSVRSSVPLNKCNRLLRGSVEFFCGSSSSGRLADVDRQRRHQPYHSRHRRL
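Purified cruzain (1.5 nM final) was preincubated with compounds for 15 min at room temperature in 100 mM sodium acetate pH 5.5, 5 mM DTT, 0.01% Triton X-100. Reaction started with 2 uM Z-FR-AMC; AMC fluorescence change over 60 s gave activity.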
Cruzain inh noDet: qHTS Assay for Promiscuous and Specific Inhibitors of Cruzain (without detergent). purified cruzain, Z-FR-AMC fluorescence, no detergent. Potency, µM, most hits filed as inhibitors. 2.3% of 200,000 active; further: nearly all actives have a fitted effect of over 40% in size
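Detergent-free condition (0.00005% Triton X-100) in acetate buffer pH 5.5 with DTT. 1.5 nM enzyme and compound were pre-mixed 15 min, then 2 uM Z-FR-AMC substrate added; reaction progress from fluorescence change between first and third reads (60 s).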
Hits are given with their value; i = inactive; ? = inconclusive. An excerpt weighted towards active compounds, which were near 2.6% of everything screened. The call rests on the fitted dose curve; in most records, active means well fitted curve in the direction sought with a large enough effect; inconclusive means small, poorly fitted or top-dose-only effect, or another doubt; inactive means no such curve, though single readings can be large; an effect the other way counts as inactive or inconclusive.

SMILES	Cruzain inh Det	Cruzain inh noDet
COc1cc(NC(=O)COc2cccc(OC)c2)cc(OC)c1	i	i
Cc1ccc(NC(=O)CC2S/C(=N/N=C/c3c[nH]c4ccccc34)NC2=O)cc1 (stereo not given)	i	20µM
O=C(Nc1noc2ccccc12)c1cccc(Cl)c1Cl	i	25.1µM
COc1cccc(/C=C2\N=C(c3c(-c4ccccc4)noc3C)OC2=O)c1OC	i	i
COc1ccc(C(=O)Nc2ccc(C)cc2C(=O)c2ccccc2)cc1	i	i
COc1ccc(Cl)cc1NC(=O)CN1CCC(n2nnc3cc(F)ccc32)CC1	i	?
COc1cccc(NC(=O)CSc2nc3c([nH]c4ccccc43)c(=O)n2-c2ccccc2)c1	i	?
C[Si](C)(C)C#Cc1ccccc1NC(=S)Nc1ccccc1	i	i
CCC/C=C(\CCC)C(NS(=O)(=O)CC12CCC(CC1=O)C2(C)C)c1ccc(C(=O)OC)cc1 (stereo not given)	i	i
CN1CCN(c2ncc3nc(-c4cc(F)cc(F)c4)c(=O)n(C)c3n2)CC1	i	i
CC(C)n1nc(C(=O)Nc2nc3ccc(S(C)(=O)=O)cc3s2)c2ccccc2c1=O	i	i
Cc1cccc2cc(COC(=O)C3CCCO3)c(=O)[nH]c12 (stereo not given)	i	1.58µM
[S-]C(=Nc1ccc(Cl)cc1)N[n+]1ccccc1	20µM	7.9µM
Cc1ccc(-c2nnn(CC(=O)Nc3ccc4nn(-c5ccccc5)nc4c3)n2)o1	i	10µM
O=C(CSc1ncc2c(n1)-c1cc(Cl)ccc1N(Cc1ccccc1)S2(=O)=O)Nc1ccc(F)cc1F	i	i
CCOc1ccc(CNC(=S)N/N=C\c2ccc([N+](=O)[O-])cc2)cc1	i	20µM
CCOC(=O)C1=C(C)N=C2c3ccccc3C(=O)C2C1c1ccc(Cl)cc1 (stereo not given)	i	i
NC1=Nc2ccccc2Oc2ccccc21	?	25µM
O=C(NCc1ccccc1Cl)c1cccc(C(F)(F)F)c1	i	i
COC(=O)C(C)Sc1nc2c([nH]c3ccccc32)c(=O)n1-c1ccc(OC)cc1 (stereo not given)	i	i
NC1=N[C@H](c2ccc(Cl)cc2)N(c2ccc(S(=O)(=O)Nc3ncccn3)cc2)C(N)=N1	i	i
C=CC(=O)OCCCCCCOC(=O)C=C	i	i
Cc1ccc2nc(-c3ccc(Cl)c(NC(=O)c4ccc5c(c4)OCCO5)c3)oc2c1	i	i
COc1ccc(CCNC(=O)c2ccc3c(c2)N(Cc2cccc(Cl)c2)C(=O)CS3)cc1OC	i	i
COC(=O)c1ccc(C(NC(=O)OCc2ccccc2)/C(=C/[C@@H](C)C(=O)NCc2ccncc2)c2cccnc2)cc1 (stereo not given in full)	i	i
SMILES	Cruzain inh Det	Cruzain inh noDet
COc1ccc(C2CC(=O)c3cc(-c4nc(-c5cccc([N+](=O)[O-])c5)cs4)c(=O)n(-c4ccccc4C)c3C2)cc1 (stereo not given)	i	i
CCOc1ccc2nc(SCC(=O)N3c4ccccc4Sc4ccccc43)c(C#N)cc2c1	i	4µM
CN1CCN(C2=C(Cl)C(=O)N(c3cccc(Cl)c3)C2=O)CC1	i	?
CCOc1ccc(CCNC(=O)C2CCN(c3nnc(-n4cccc4)s3)CC2)cc1	i	15.8µM
COc1ccc(NC(=O)COc2ccc(N(C)S(=O)(=O)c3ccc(C)cc3)cc2)cc1	i	i
Cc1nn2c(=O)cc(COC(=O)c3cccs3)nc2s1	i	i
COc1ccc(S(=O)(=O)Nc2ccc3oc4c(c3c2)CCCC4)cc1	i	?
CCCC/C=C/C(NC(=O)c1ccccc1)c1ccccc1 (stereo not given)	i	i
COc1cccc(/C=C2/SC(=S)N(CC(=O)Nc3nnc(C)s3)C2=O)c1	i	i
CCOC(=O)c1c(NC(=O)C(=O)N/N=C/c2ccccc2OC)sc2c1CCCCC2	i	10µM
Cc1cc(C)n(/N=C/c2cccc([N+](=O)[O-])c2)c(=O)c1	i	i
COc1ccc(S(=O)(=O)N2CCN(C)CC2)c2ccccc12	i	i
O=C(CCC1N=C2c3ccccc3N=C(SCc3cccc(F)c3)N2C1=O)NCc1ccc(F)cc1 (stereo not given)	i	i
CN(Cc1ccc(F)cc1)S(=O)(=O)c1nnc(NC(=O)c2ccc(F)cc2)s1	i	16µM
c1ccc(CCNc2nc3ccccc3n3nnnc23)cc1	i	13µM
COc1ccc(NS(=O)(=O)c2ccc(-n3nnc4ccccc43)c([N+](=O)[O-])c2)cc1	i	?
O=C1/C(=C/c2ccc(F)cc2)SC(=S)N1Nc1ncc(C(F)(F)F)cc1Cl	i	?
Cn1cc(S(=O)(=O)CC(=O)Nc2ccc3c(c2)OCCO3)c2ccccc21	i	i
Cc1cccc(C(=O)Nc2ccc(NC(=O)Cc3ccc(Cl)cc3)cc2)c1	i	?
O=C(c1cccc(N2C(=O)C3CC=CCC3C2=O)c1)N1CCCCCC1 (stereo not given)	i	i
CCC[C@@H]1C[C@@]1(CCC)C(NC(=O)c1ccccc1)c1cccc(Cl)c1 (stereo not given in full)	i	i
c1csc(CNc2nc(-c3ccc4c(c3)OCO4)nc3ccccc23)c1	i	?
O=C(N/N=C/c1cn(-c2ccccc2)nc1-c1cccs1)c1ccc(Cl)cc1	i	13µM
Cc1cc(C)cc(NC(=O)COc2ccc3c(C)c(Cc4ccccc4)c(=O)oc3c2)c1	i	?
COC(=O)c1c(NC(=O)C2SC(=NC3CCCCC3)C(C(N)=O)=C2N)sc2c1CCCC2 (stereo not given)	i	7.94µM
SMILES	Cruzain inh Det	Cruzain inh noDet
O=C(CSc1nc2c([nH]c3ccccc32)c(=O)n1-c1ccccc1)Nc1ccc2c(c1)OCO2	i	?
COC(=O)c1c(-c2cccs2)csc1NC(=O)COc1ccc(C(C)(C)C)cc1	i	25µM
CCc1ccccc1NC(=O)CCCn1c(=O)c2cccn2c2ccccc21	i	i
Cc1ccc(-n2c(=O)c3oc4ccccc4c3n(Cc3ccccc3F)c2=O)cc1C	i	i
CCc1ccc(S(=O)(=O)/N=C2/C=C(Sc3ncn[nH]3)C(=O)c3ccccc32)cc1	i	25µM
O=C(CSc1nc2ccccc2n1Cc1cccc(C(F)(F)F)c1)NCc1ccccc1	i	?
CCC(C)c1ccc(OCC(=O)Nc2ccc3[nH]c(=O)[nH]c3c2)cc1 (stereo not given)	i	25µM
COc1ccc(O)c(C(=O)c2cc(C(=O)NCCc3ccccc3)c(=O)n(CCc3ccccc3)c2)c1	i	i
N#Cc1cc2c(=O)n3ccccc3nc2n(CCCN2CCOCC2)c1=O	28.2µM	?
Cc1ccc(CSC2=Nc3ccccc3C3=NC(CC(=O)NC4CCCCC4)C(=O)N23)cc1 (stereo not given)	i	i
O=C(/C=C/c1ccc2c(c1)OCO2)c1cccs1	i	i
Cc1cc(Br)ccc1NC(=O)c1cc2c(s1)-c1ccccc1SC2	i	7.94µM
Cc1cc(O)c(C(C[N+](=O)[O-])c2ccc(Cl)cc2)c(=O)o1 (stereo not given)	i	i
O=C(CSc1ncc2c(n1)-c1cc(Cl)ccc1N(Cc1ccccc1)S2(=O)=O)NCc1ccccc1	i	15.8µM
COc1ccc(OC)c(C(=O)c2ccc(C(=O)Nc3cccc4ccccc34)cc2)c1	i	25µM

Screens deposited in PubChem by National Center for Advancing Translational Sciences (NCATS).
